Screening results deposited in PubChem by National Center for Advancing Translational Sciences (NCATS).
TDP1 cell noCPT = qHTS for Inhibitors of human tyrosyl-DNA phosphodiesterase 1 (TDP1): qHTS in cells in absence of CPT; DT40 Tdp1-/- hTDP1 cells, no CPT, ATP luminescence, 48 h; Potency, µM (titrated, usually from 46.2 µM), usual class: inhibitors; 420,000 tested, 15% active; AID 686978, 2013; further: nearly all actives have a fitted effect of over 55% in size
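Chicken DT40 Tdp1-/- cells stably complemented with human TDP1 were seeded at 400 cells/well with DMSO in place of 20 nM camptothecin. After compound pinning, cells grew at least 48 hr at 37 °C; viability read by CellTiter-Glo luminescence.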
HT1080-NT tox = qHTS for induction of synthetic lethality in tumor cells producing 2HG: qHTS for the HT-1080-NT fibrosarcoma cell line | 360,000 tested, 1.6% active | AID 686970, 2013 | HT-1080-NT fibrosarcoma viability, CellTiter-Glo ATP luminescence, 48 h | Potency, µM (doses to about 46.1 µM), hits mostly cytotoxic;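 further: NT is the 2HG producing partner of a matched IDH1 knockdown line; nearly all actives have a fitted effect of over 55% in size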
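750 cells/well, RPMI + 5% FBS; 2 h settle, compound pin-transfer, 48 h at 37 degrees C. CellTiter-Glo 10 min RT, luminescence. Normalized to DMSO and media-only wells.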
DT40 TDP1 CPT = qHTS for Inhibitors of human tyrosyl-DNA phosphodiesterase 1 (TDP1): qHTS in cells in presence of CPT; chicken DT40 Tdp1-/-;hTDP1 cells + 20 nM CPT, ATP luminescence, 48 h; Potency, µM (highest dose often 46.2 µM), most hits filed as inhibitors; AID 686979, 2013; 420,000 tested, 12% active; further: nearly all actives have a fitted effect of over 55% in size
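Chicken DT40 Tdp1-/- cells stably complemented with human TDP1 were seeded at 400 cells/well in medium containing 20 nM camptothecin, exposed to pin-transferred compounds, and grown at 37 °C for at least 48 hr. Viability was read as ATP luminescence.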
IL-1B inflam inh = qHTS for Inhibitors of Inflammasome Signaling: IL-1-beta AlphaLISA Primary Screen | THP-1 LPS/ATP IL-1B secretion, AlphaLISA, 16 h; stronger effect = lower value | activity change, % at 57.5 µM | 360,000 tested, 4.7% active | AID 743279, 2014; in the data active means activity change below about -50%; inconclusive means mostly about -30% to -49%
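Secreted IL-1B measured by AlphaLISA bead assay after 16 h compound exposure of THP-1 cells; compounds (final up to 57.5 uM) added 1 h before LPS (250 ng/mL) and ATP (1.25 mM) stimulation; lower signal means less secretion.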
HT1080 IDH1KD tx = qHTS for induction of synthetic lethality in tumor cells producing 2HG: qHTS for the HT-1080-IDH1KD cell line | HT-1080 IDH1 knockdown viability, ATP luminescence, 48 h | Potency, µM (doses to about 46.1 µM), hits mostly cytotoxic | 360,000 tested, 2% active | AID 686971, 2013
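Using the IDH1-knockdown HT-1080 line run in the same batch and compound series as the NT line, viability after 48 h at 37 °C was determined by CellTiter-Glo luminescence and expressed as % activity.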
Large screens that a line does not name were inactive. Compounds with a hit are over-represented: about 19% of the library has one in this group of screens. Unless noted, the call rests on the fitted dose curve; in most records, active means well fitted curve in the direction sought with a large enough effect; inconclusive means small, poorly fitted or top-dose-only effect, or another doubt; inactive means no such curve, though single readings can be large; an effect the other way counts as inactive or inconclusive.

O=C(N/N=C/c1cccn1-c1ccccc1)c1ccncc1	none
CCCCC(C(=O)NC1CCCC1)N(Cc1ccccc1)C(=O)c1snc(C(N)=O)c1N (centres undefined)	TDP1 cell noCPT 21µM, DT40 TDP1 CPT inconclusive
O=[N+]([O-])c1cc(-n2cnnn2)ccc1N1CCC(Cc2ccccc2)CC1	TDP1 cell noCPT 9.2µM, DT40 TDP1 CPT 23.1µM
O=C(/C=C/c1ccc(S(=O)(=O)NCc2ccco2)cc1)NCc1ccccc1Cl	TDP1 cell noCPT 18µM, HT1080-NT tox inconclusive, DT40 TDP1 CPT inconclusive, IL-1B inflam inh inconclusive, HT1080 IDH1KD tx inconclusive
Cc1nc2c(c(C)c1CCC(=O)N1CCN(c3ccccc3)CC1)c(=O)n(C)c(=O)n2C	none (no result: HT1080-NT tox, IL-1B inflam inh, HT1080 IDH1KD tx)
COc1cc(-c2cc(OC)c(O)c(OC)c2)cc(OC)c1O	TDP1 cell noCPT 9.2µM, DT40 TDP1 CPT 16.4µM, HT1080 IDH1KD tx inconclusive
CN(C)c1cc2c(c(N(C)C)c1)C(=O)c1ccccc1C2=O	TDP1 cell noCPT inconclusive, DT40 TDP1 CPT inconclusive, IL-1B inflam inh -50, HT1080 IDH1KD tx inconclusive
COc1ccc(S(=O)(=O)N2CCCC(C(=O)Nc3cccc(C(C)=O)c3)C2)cc1 (centres undefined)	TDP1 cell noCPT inconclusive, DT40 TDP1 CPT inconclusive
CCCc1ccc(S(=O)(=O)NCCc2ccncc2)cc1	TDP1 cell noCPT inconclusive, DT40 TDP1 CPT 13µM
O=C(Nc1ccc(F)cc1)C(=O)c1c(O)[nH]c2ccc([N+](=O)[O-])cc12	none
Oc1cccc2ccc(/C=C/c3ccccc3Cl)nc12	TDP1 cell noCPT 7.3µM, DT40 TDP1 CPT 9.2µM
COCc1nc2cccnc2n1C1CCN(S(=O)(=O)N(C)C)CC1	none (no result: HT1080-NT tox, IL-1B inflam inh, HT1080 IDH1KD tx)
CCOC(=O)c1c(C)[nH]c(C)c1S(=O)(=O)NCc1ccccc1OCC	none
COc1cccc(N(CC(=O)NCCSCc2ccc(Cl)cc2)S(C)(=O)=O)c1	TDP1 cell noCPT inconclusive, DT40 TDP1 CPT inconclusive
CN1CCN(c2ccccc2NC(=O)c2ccc(-c3cccc([N+](=O)[O-])c3)o2)CC1	TDP1 cell noCPT 15µM, DT40 TDP1 CPT inconclusive
NS(=O)(=O)c1ccc(CCNC(=O)C(=O)c2cn(CC(=O)N3CCOCC3)c3ccccc23)cc1	none
CSc1ccc(C(=O)C2CCCN(C(=O)CCc3c(C)nn(C)c3C)C2)cc1 (centres undefined)	TDP1 cell noCPT 8.2µM, HT1080-NT tox 13µM, DT40 TDP1 CPT 10µM, HT1080 IDH1KD tx inconclusive
O=C(c1ccccn1)N1CC=C(c2ccccc2)CC1	none
O=C(c1c[nH]c(C(=O)C(Cl)(Cl)Cl)c1)c1ccc(F)cc1Cl	TDP1 cell noCPT 13µM, DT40 TDP1 CPT inconclusive, IL-1B inflam inh -63, HT1080 IDH1KD tx 26µM
Nc1nc(SCC(=O)Nc2cccc(S(=O)(=O)N3CCCCCC3)c2)n[nH]1	none
Cc1nn(C2CCS(=O)(=O)C2)c(Cl)c1/C=C/C(=O)OCC(=O)c1cc(C)n(-c2ccc(F)cc2)c1C (centres undefined)	TDP1 cell noCPT 16µM, DT40 TDP1 CPT 21µM, HT1080 IDH1KD tx inconclusive
CCOC(=O)c1ccc(CN2CCCC(C)(C(=O)NCCOC)C2)cc1 (centres undefined)	TDP1 cell noCPT inconclusive, DT40 TDP1 CPT inconclusive
CCOc1ccc(OCC)c(NC(=O)C2CCCN(S(=O)(=O)c3c(C)n[nH]c3C)C2)c1 (centres undefined)	none
COc1ccc(NC(=O)CSc2nnc(-c3ccccc3C)n2N)cc1	TDP1 cell noCPT 21µM, DT40 TDP1 CPT 16µM
CCCCCCCNC1=CC(=O)CC(c2ccccc2)C1 (centres undefined)	TDP1 cell noCPT 5.8µM, HT1080-NT tox inconclusive, DT40 TDP1 CPT 6.5µM, HT1080 IDH1KD tx 16µM
COc1ccc(OC)c(NC(=O)c2ccc(-c3nc(CSc4ccccc4)c(C)o3)cc2)c1	TDP1 cell noCPT 20.6µM, DT40 TDP1 CPT 20.6µM (no result: HT1080-NT tox, IL-1B inflam inh, HT1080 IDH1KD tx)
CN(CC(=O)Nc1ccc(S(=O)(=O)N2CCCC2)cc1)CC(=O)Nc1cccc(F)c1	TDP1 cell noCPT 23.1µM, DT40 TDP1 CPT 18.4µM
O=C1/C(=C\c2c(NCCOCCO)nc3ccccn3c2=O)SC(=S)N1Cc1ccco1	HT1080-NT tox inconclusive, HT1080 IDH1KD tx inconclusive
COc1cccc2c(=O)cc(C)n(CC(=O)Nc3ccccc3C)c12	TDP1 cell noCPT 14.6µM, DT40 TDP1 CPT inconclusive
Cc1ccc(C(=O)OCc2nnc(-c3ccc(Br)cc3)o2)cc1	none
O=C(Nc1cccc(S(=O)(=O)C(F)F)c1)c1ccc(S(=O)(=O)N2CCCCC2)cc1	TDP1 cell noCPT inconclusive, HT1080-NT tox inconclusive, DT40 TDP1 CPT inconclusive, IL-1B inflam inh -62, HT1080 IDH1KD tx inconclusive
O=c1c(Cl)c(N2CCN(c3ccc(F)cc3)CC2)cnn1C12CC3CC(CC(C3)C1)C2	TDP1 cell noCPT inconclusive, DT40 TDP1 CPT inconclusive
Cc1ccc(CNC(=O)CSc2nc(=O)[nH]c3c2CCCC3)cc1	none (no result: HT1080-NT tox, IL-1B inflam inh, HT1080 IDH1KD tx)
CCN(CC)CCCN(Cc1cc2cc3c(cc2[nH]c1=O)OCO3)C(=S)Nc1ccccc1	TDP1 cell noCPT inconclusive, DT40 TDP1 CPT inconclusive, IL-1B inflam inh -65, HT1080 IDH1KD tx inconclusive
O=C(O)CSCC(=O)N(c1ccccc1)c1ccccc1	none
Cn1cc(C(=O)N/N=C/c2cccs2)c2ccccc21	TDP1 cell noCPT 8.2µM, HT1080 IDH1KD tx inconclusive
Cc1nn(S(=O)(=O)c2ccccc2)c(C)c1S(=O)(=O)N1CCC(C)CC1	TDP1 cell noCPT inconclusive
COc1ccc(O)c(/C=N/NC(=S)Nc2cccc(S(=O)(=O)N(C)C)c2)c1	TDP1 cell noCPT 6.51µM, DT40 TDP1 CPT 6.51µM, IL-1B inflam inh -62.8, HT1080 IDH1KD tx inconclusive
CCOC(=O)c1cc2c(ccn2C)n1CC(=O)N1CCC(Cc2ccccc2)CC1	TDP1 cell noCPT 18µM, DT40 TDP1 CPT 23µM, IL-1B inflam inh -74
COC(=O)[C@@]1(C(C)C)N=C(c2cc(OC)c(OC)c(OC)c2)[C@]2(O1)C(=O)N(C)c1ccc(Br)cc12	TDP1 cell noCPT inconclusive, HT1080-NT tox inconclusive, DT40 TDP1 CPT inconclusive, HT1080 IDH1KD tx inconclusive
COc1ccc2cc(C(=O)C3CCCN(Cc4ccccn4)C3)ccc2c1 (centres undefined)	TDP1 cell noCPT 18µM, DT40 TDP1 CPT inconclusive
COc1ccc(C(C(=O)Nc2ccc3c(c2)OCCO3)n2c(=O)c(-c3cc4ccccc4[nH]3)nc3ccccc32)cc1 (centres undefined)	TDP1 cell noCPT inconclusive, DT40 TDP1 CPT inconclusive
O=C1CCCc2nc(N3CCN(C(=O)c4ccco4)CC3)ncc21	none
O=C(Nc1cccc(S(=O)(=O)N2CCCCC2)c1)c1cc(=O)[nH]c2ccccc12	TDP1 cell noCPT 18µM, DT40 TDP1 CPT 23µM, IL-1B inflam inh inconclusive
COc1ccc(N(C(C)C(=O)Nc2ccc(S(=O)(=O)N3CCCCC3)cc2)S(C)(=O)=O)cc1 (centres undefined)	TDP1 cell noCPT 29.1µM, DT40 TDP1 CPT inconclusive
